According to PubChem BioAssay AID540364 (The Scripps Research Institute Molecular Screening Center, 2011):
The whole screen tested about 360,000 compounds, of which about 2,000 (0.56%) were called active. This is one part of a sample in which actives are shown more often than they occur. Unmarked numbers belong to inactive results.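 The calls were made as follows: active = activation above the average of all compounds screened plus 3 SD, cutoff fixed separately per campaign (cut at about 7.5% in these data); inactive = the rest.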

Experiment: FXN promoter activators, primary screen, cell-based, luciferase luminescence, HEK293 lucGAA850 (AID 540364);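 also: 0% = DMSO wells and 100% = 10 µM SAHA wells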
Conditions: HEK293 lucGAA850 FXN promoter luciferase reporter, 24 h; at 6 µM; stronger effect = higher value; percent of 10 µM SAHA response

| Structure (SMILES) | activation |
| --- | --- |
| CC(=O)N1CC2(C)CN(C(C)=O)CC(C)(C1)C2=O | 1.87% |
| COc1ccc(-c2nnc(NC(=O)CS(=O)(=O)c3ccc(Cl)cc3)o2)c(OC)c1 | 2.95% |
| COc1ccc(-c2csc(Nc3ccc(O)cc3)n2)cc1 | 8.06% (active) |
| Cc1cc(C)n2nc(CNS(=O)(=O)c3c(F)c(F)c(F)c(F)c3F)nc2n1 | 8.27% (active) |
| CCN(CC)CCNS(=O)(=O)c1ccc(/C=C/C(=O)O)cc1 | 3.64% |
| CC(=O)c1ccc(OC(=O)N2CCOCC2)cc1 | 0.72% |
| COc1ccc(/C=C2\CCCC3C2=NN(C(=O)c2scnc2C)C3c2ccc(OC)cc2)cc1 (centres undefined) | 1.94% |
| Cc1cccc(-n2c(Cc3cc(=O)[nH]c(=O)[nH]3)nnc2SCC(=O)Nc2cccc(C(F)(F)F)c2)c1 | 0.62% |
| Cc1cccc(NC(=O)CN2CCCN(S(=O)(=O)c3ccc(Br)s3)CC2)c1 | 0.67% |
| Cc1ccc(-c2c3c(=O)n(C)c(=O)n(C)c3cn2-n2cnnc2)cc1 | 10.3% (active) |
| O=C(CSc1cccc2cccnc12)N/N=C/c1cccnc1 | 15.3% (active) |
| CCC(C)(C(=O)NC1CCCC1)N(C(=O)CNC(C)=O)c1ccc(C)cc1 (centres undefined) | -0.84% |
| CN(CC(=O)NCc1cccnc1)S(=O)(=O)c1cc(Cl)ccc1Cl | -2.15% |
| CCn1c(=O)c(=O)n(CC)c2cc(S(=O)(=O)N3CCc4ccccc43)ccc21 | 0.26% |
| O=C(N/N=C/c1ccco1)c1ccc(NC(=O)C2CC2)cc1 | 1.23% |
| Cc1ccc(Sc2cc(C(=O)c3ccccc3C(=O)O)ccc2[N+](=O)[O-])cc1 | 0.3% |
| Fc1c(F)c(C(F)(F)F)c(F)c(F)c1N1CCN(c2ccc3nnc(C(F)(F)F)n3n2)CC1 | -0.98% |
| COc1ccc(Br)cc1S(=O)(=O)N1CCN=C1C | 2.93% |
| COc1ccccc1CNC(=O)C1Cc2ccccc2C(=O)O1 (centres undefined) | -0.56% |
| COc1ccc(N(CC(=O)N2CCCCCC2)S(=O)(=O)c2ccccc2)cc1 | -0.03% |
| Cc1cc(C)nc(SC(C)C(=O)N/N=C/c2cccs2)n1 (centres undefined) | -1.1% |
| O=C(NC1CCCC1)C(c1ccco1)N(C(=O)c1csnn1)c1ccccc1 (centres undefined) | 0.36% |
| CCOC(=O)N1CCC(c2cc(=O)n(-c3ccccc3)[nH]2)CC1 | 1.97% |
| CN(C(=O)c1cccc(NC(=O)Cc2ccc(NC(=O)C3CCCN(C(=O)C4CC4)C3)cc2)c1)C1CC1 (centres undefined) | 0.38% |
| N#CCSc1nc2ccccc2c(=O)n1-c1ccccc1 | 9.45% (active) |
| Cc1ccccc1Nc1c([N+](=O)[O-])ccc2nonc12 | 8.33% (active) |
| O=C1[C@H]2[C@@H](c3ccc(F)cc3)N3C(=O)N(c4ccc(C(F)(F)F)cc4)C(=O)[C@@]3(Cc3ccccc3)[C@H]2C(=O)N1C1CCCCC1 | 7.65% (active) |

| Structure (SMILES) | activation |
| --- | --- |
| Cc1cc(C)n2nc(SCC(N)=O)nc2n1 | 0.08% |
| Cc1cccc([C@@H]2[C@@H]3C(=O)N(Cc4ccccc4)C(=O)[C@@H]3[C@]3(Cc4ccc(Cl)cc4)C(=O)N(c4cccc(Cl)c4)C(=O)N23)c1 | 0.5% |
| CCCNC(=O)C1(C)CCCN(Cc2c(C)nn(-c3ccccc3)c2C)C1 (centres undefined) | 0.72% |
| COc1cccc2cc(/C(C)=N/NC(=O)c3ccco3)oc12 | 3.55% |
| CC(C)N1C(=S)SC(C)(C)C1n1oc(=O)n(-c2ccc(Cl)c(Cl)c2)c1=O (centres undefined) | -0.29% |
| COc1cc(/C=C2\Oc3ccc(C#Cc4ccc(O)cc4)cc3C2=O)cc(OC)c1 | -0.08% |
| Cc1ccc(SC(CC(=O)c2ccc(C(C)(C)C)cc2)C(=O)O)cc1 (centres undefined) | 9.01% (active) |
| CCCN(CCC)CCNC(=O)c1cc2c(C)nc3ccccc3c2o1 | -0.61% |
| O=C(NCCN1CCOCC1)c1ccccc1N1C(=O)[C@@H]2Cc3c([nH]c4ccccc34)C(c3cccc(Cl)c3)N2C1=O (some centres undefined) | -10.6% |
| COc1ccc(NC(=O)CSc2ccc(-c3ccco3)nn2)c(OC)c1 | 0.41% |
| COc1cc2c(cc1CNC[C@H]1O[C@@H](n3cnc(C(N)=O)n3)[C@H](O)[C@@H]1O)OCO2 | -0.43% |
| CCOC(=O)C1=C(O)/C(=C/c2ccc(OCC(=O)Nc3ccc(C)cc3)cc2)N=C1C | -1.6% |
| N#CCSc1nc2ccc(N3CCOCC3)cc2c(=O)n1CCc1ccccc1 | -2.84% |
| CCCCc1ccc(NC(=S)N2CCCC(CO)C2)cc1 (centres undefined) | 9.18% (active) |
| O=C(Cc1ccccc1)Nc1ccc(C(=O)Nc2ccccc2C(=O)O)cc1 | -0.24% |
| CCOc1ccc(N2C(=O)/C(=C/c3ccc(C)o3)N(C)C2=S)cc1 | 4.15% |
| Nn1cnnc1N/N=C/c1cc([N+](=O)[O-])c(Cl)cc1Cl | -1.71% |
| CC(C)c1cc(C(=O)N/N=C/C(Br)=C/c2ccccc2)n[nH]1 | 9.41% (active) |
| CCOC(=O)C1CCN(C(=O)c2ccc3c(=O)n4nc(Nc5ccccc5CC)sc4nc3c2)CC1 | 0.72% |
| CCC(=O)Nc1ccc2c(c1)nc(CCN1CCN(c3ccccn3)CC1)n2C | 1.46% |
| OC(c1ccccc1)c1nc(/C=C/c2ccc(C(F)(F)F)cc2)cs1 (centres undefined) | 1% |
| CCCCNC(=O)N(O)C1N(/N=C/c2ccc(N(C)C)cc2)C(=S)SC1(C)C (centres undefined) | 1.55% |
| O=C(NCc1ccccc1)C(c1cccnc1)N(C(=O)c1csnn1)c1ccc(F)cc1 (centres undefined) | -0.33% |
| Cc1onc(-c2c(F)cccc2Cl)c1C(=O)OCC(=O)N1C(C)CCCC1C (centres undefined) | 0.34% |
| COc1cc(/C=C/C(=O)Nc2ccc(OC)c(S(=O)(=O)N3CCOCC3)c2)ccc1OCC#N | -0.85% |
| CC(=O)N1c2ccc(S(=O)(=O)N3CCC(C(=O)NC4CCCC(C)C4C)CC3)cc2CC1C (centres undefined) | 1.08% |
| CCCn1c(=NC(C)=O)c(C(=O)OCC)cc2c(=O)n3ccccc3nc21 | 5.78% |
